This note sets out measurements from PubChem BioAssay.

Where “and” joins values, the source holds several entries; their conditions need not be identical. Equal values may be shown once. Records with an inconclusive call do not appear. Calls of active or inactive are those of the source.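 How the source made its calls, unless noted: active means compounds whose cell count with miR-34 switched on is under 0.7 times the count with it off; inactive means the rest.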

By inhibition is commonly meant the change of the read-out against control, counted positive when it falls. The term remaining activity denotes the signal under treatment as a percentage of the control signal. One may read the AC50 as the concentration at which the activity in the assay is half-maximal. One may read the viability as the share of living cells, or the viability signal relative to a control.

Experiment [1] in a line: compounds altering circadian rhythm period length – cell-based, LOPAC library, luminescence reporter (AID 2774; call rule not given here;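 further: values are relative to mean of DMSO wells on each plate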). The conditions noted are these: circadian reporter cells, at 7 µM, actives lie on both sides.
Experiment [2] deals with Hepatitis C virus NS3 helicase. Nature of the experiment: blockers of NS3h binding to ssDNA – biochemical, fluorescence polarization, LOPAC1280 library, primary screen (AID 687035; in the data active means inhibition above about 37%). The conditions noted are these: Purified HCV NS3 helicase, Cy5-dT15 ssDNA binding fluorescence polarization; stronger effect = higher value; concentration not given here. A general note: Polarisation of emitted light reports the rotation of a fluorescent probe.

The nature of experiment [3]: compounds altering Cy5-DNA-NS3h complex signal – biochemical, LOPAC1280, artefact control for HCV NS3 helicase inhibitor project (AID 687037; call rule not given here). The conditions noted are these: Cy5-DNA-NS3h complex fluorescence interference counterscreen. (A counterscreen serves to expose hits that act by an unwanted route or on another target.)
Experiment [4] concerns Aerobactin synthetase IucA (Klebsiella pneumoniae). The experiment is described as follows: inhibition of K. pneumoniae IucA enzyme – biochemical, Tocris library, absorbance (AID 1345561; call rule not given here;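 further: 100% = enzyme without compound and 0% = no enzyme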). The settings on record: purified IucA enzyme assay, absorbance (OD) read-out; stronger effect = lower value;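 tested at 8 µM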.
Experiment [5] in a line: viability loss in pontine glioma line – cell-based, SU-DIPG-XIII, MIPE4.0, CellTiter-Glo, qHTS, dose response (AID 1347061; cut-off not given, nearly all actives have AC50 up to about 37 µM;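 further: cells exposed to compound for 48 hours before readout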). The settings on record: CellTiter-Glo ATP luminescence. (Cellular ATP, detected with luciferase, serves as a proxy for viable cell number.)
The nature of experiment [6]: viability loss in pontine glioma line – cell-based, JHH-DIPG-1, MIPE4.0, CellTiter-Glo, qHTS, dose response (AID 1347062; cut-off not given, nearly all actives have AC50 up to about 27 µM;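 on AC50: cells exposed to compound for two days before readout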). The settings on record: JHH-DIPG-1 viability, CellTiter-Glo ATP luminescence.
Experiment [7] is described as follows: viability loss in pontine glioma line – cell-based, SU-DIPG-IV, MIPE4.0, CellTiter-Glo, qHTS, dose response (AID 1347063; cut-off not given, nearly all actives have AC50 up to about 30 µM;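 further: compound exposure lasted 48 hours before the viability readout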). The settings on record: CellTiter-Glo ATP luminescence.
Experiment [8] can be described thus: viability loss in pontine glioma line – cell-based, SU-DIPG-XIII, MIPE5.0, CellTiter-Glo, qHTS, dose response (AID 1347064; cut-off not given, nearly all actives have AC50 up to about 23 µM;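 on AC50: cells exposed to compound for 48 hours before the viability read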). The conditions noted are these: CellTiter-Glo ATP luminescence.
The nature of experiment [9]: JHH-DIPG-1 glioma cell viability, MIPE5.0 library, CellTiter-Glo luminescence, qHTS (AID 1347067; cut-off not given, nearly all actives have AC50 up to about 26 µM;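 further: cells exposed to compound for 48 hours before readout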). The settings on record: JHH-DIPG-1 glioma viability, CellTiter-Glo ATP luminescence.
Experiment [10] can be described thus: growth inhibition of DIPG cells – cell-based, MIPE5.0 library, qHTS (AID 1347068; cut-off not given, nearly all actives have IC50 up to about 30 µM). The settings on record: SU-DIPG-XXV viability.
The nature of experiment [11]: viability loss with induced miR-34 in A549 – imaging, A549 dox-inducible miR-34, nuclei and caspase counts, primary screen (AID 1347080). The settings on record: A549 miR-34 inducible, Hoechst nuclei count, 48 h.
The nature of experiment [12]: chitosan synthesis blockers in C. neoformans – flow cytometry, Cibacron Brilliant Red staining (AID 1347148; call rule not given here;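 further: compound exposure lasted three days at 37 degrees C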). The conditions noted are these: Cryptococcus neoformans chitosan, stronger effect = lower value; at 10 µM unless noted.
A short description of experiment [13]: blockers of cellular phospholipid synthesis – cell-based, LOPAC library, screen 4, primary screen (AID 1347384; call rule not given here). The conditions noted are these: animal cells, phospholipid biosynthesis inhibition screen; at 10 µM.
A short description of experiment [14]: MELAS cybrid and Rieske KO viability enhancers – cell-based, MELAS cybrids, Rieske KO mouse fibroblasts, CellTiter-Glo, primary screen (AID 1508586;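 active means mean z-score across replicates of 1.96 or higher in either the MELAS or the Rieske mutant cell line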;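 further: z relative to plate mean and SD of compound and empty wells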). The settings on record: low glucose.
The nature of experiment [15]: galactose survival enhancers in mitochondrial complex I cybrids – cell-based, galactose medium, ATP luminescence, primary screen (AID 1645843;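 active means z-score of at least 1.8 in each of two replicates, scored against plate mean and spread of sample wells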;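 further: positive z means more ATP and so rescue of galactose-driven cybrid death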). The conditions noted are these: complex I mutant cybrid cells, 72 h, stronger effect = higher value.
A short description of experiment [16]: growth inhibition, single agents and combos, ICB984, cell-based, cisplatin or BGB combos, synergistic combos for chromothripsis tumors (AID 1671451; call rule not given here;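 further: cells exposed for 96 hours before readout; 0% = vehicle DMSO and 100% = killing by high DMSO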). The settings on record: ICB984 medulloblastoma cells, drug combinations, stronger effect = higher value.
Experiment [17] in a line: P. berghei load reduction in hepatocytes – cell-based, HepG2, luciferase luminescence, HepG2 viability, primary screen (AID 624349; in the data active means parasite load remaining mostly below about 12%, no sharp cut-off; inactive means mostly above about 10%;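 further: 100% = mean of DMSO negative control wells on the same plate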). The conditions noted are these: P. berghei liver stage in HepG2, luciferase luminescence, concentration not given here; parasite load remaining: stronger effect = lower value; viability: measured here: HepG2 viability without parasites.
Experiment [18] can be described thus: growth inhibition of DIPG cells – cell-based, MIPE4.0 library, CellTiter-Glo luminescence, qHTS (AID 1347066; cut-off not given, nearly all actives have AC50 up to about 30 µM;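 further: cells exposed to compound for 48 hours before readout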). The conditions noted are these: SU-DIPG-VI viability, CellTiter-Glo ATP luminescence.
Where [19] appears, read: stronger effect = lower value, cell number ratio, induced over uninduced.
[20] abbreviates: MELAS cybrid survival, CellTiter-Glo 48 h, stronger effect = higher value.
The mark [21] stands for this setting: Rieske KO mouse fibroblast survival, CellTiter-Glo 72 h.
Setting [22] is: measured here: relative caspase fold change +Dox/-Dox.
Setting [23] is: measured here: total cells with miR-34 induction, stronger effect = lower value.
The mark [24] stands for this setting: measured here: total cells without miR-34 induction.

Take `O=C1NC(=O)C(c2ccccc2[N+](=O)[O-])=C1Nc1ccc(O)c(Cl)c1`: the period change in experiment [1] was 0.15 h (inactive). The inhibition in [2] was -2% (inactive). The fluorescence ratio (interference) in experiment [3] was 1 (inactive). The remaining activity in experiment [4] was 112% (inactive). Besides, the result in experiment [5], in [6], in [7], in experiment [8], in experiment [9] and in [10] was inactive. Further, the compound was classed as inactive in [13]. Further, in experiment [11] (setting [19]), the fold change is 1 (inactive) and 1.09 (inactive) and 0.982 (inactive). Also, in experiment [12], the fold fluorescence was 5.23 [at 139 µM] (inactive). In addition, the z-score in experiment [14] (setting [20]) was -0.406 (inactive); in experiment [14] (setting [21]) it was 0.723; in experiment [15] it was 1.65 (inactive) and 0.35 (inactive).
In the case of `CCc1c2c(nc3ccc(O)cc13)-c1cc3c(c(=O)n1C2)COC(=O)[C@]3(O)CC`, the remaining activity in experiment [4] is 107% (inactive). Moreover, the AC50 in experiment [7] was 0.0296 µM (active). Moreover, the fold change is 0.769 (inactive) and 0.994 (inactive) in [11] (setting [19]); 3.45 and 2.11 in experiment [11] (setting [22]). Moreover, the cell count in experiment [11] (setting [23]) is 1510 and 2070; in experiment [11] (setting [24]) it was 1960 and 2080. Besides, the results for the z-score in experiment [14] (setting [20]), in experiment [14] (setting [21]) and in experiment [15] were 0.182 (inactive), -0.363 and -0.66 (inactive), respectively. In addition, the inhibition is 45.8% in [16] (BGB IC20 combo, at 0.005 µM); 68.8% in experiment [16] (BGB IC40 combo, at 0.005 µM); 95.3% in experiment [16] (BGB IC40 combo, at 0.05 µM); -17.9% (inactive) in [16] (at 0.5 µM); 95.2% in experiment [16] (cisplatin combo, at 0.05 µM); -11.4% in [16] (cisplatin combo, at 0.5 µM). Also, the inhibition in experiment [16] (cisplatin combo, at 5 µM) was -28.7%; in experiment [16] (measured here: 5 uM single agent, at 5 µM), -16.8%.
As to `COc1nccc(-c2c(-c3ccc(F)cc3)ncn2C2CCC(O)CC2)n1` (stereo unspecified), the parasite load remaining in experiment [17] is 41% (inactive). This compound also gave a viability in experiment [17] of 82.3%. Moreover, the remaining activity in experiment [4] is 92.5% (inactive). Also, the compound was classed as inactive in experiment [5], in experiment [6], in experiment [7], in experiment [18], in [9] and in experiment [10]. For the same compound, the fold change is 0.979 (inactive) in [11] (setting [19]) and 0.79 in experiment [11] (setting [22]). The cell count in experiment [11] (setting [23]) was 6910; in experiment [11] (setting [24]), 7050. In [15], the z-score was 0.59 (inactive).
As for `Oc1ccc2ccccc2c1SSc1c(O)ccc2ccccc12`, the parasite load remaining in [17] was 35.3% (inactive). Besides, the viability in experiment [17] came to 87.1%. Besides, the inhibition in [2] is 3% (inactive). In addition, the fluorescence ratio (interference) in [3] is 1 (inactive). In addition, the remaining activity in experiment [4] was 112% (inactive). For the same compound, the AC50 is 23.5 µM (active) in experiment [6]; 18.7 µM (active) in experiment [7]; 14.8 µM (active) in experiment [8]; 23.5 µM (active) in [18]; 10.5 µM (active) in experiment [9]. The result in experiment [10] and in experiment [13] was inactive. Moreover, the fold change was 0.974 (inactive) and 0.952 (inactive) and 0.85 (inactive) in experiment [11] (setting [19]); 1 and 0.368 and 2.34 in experiment [11] (setting [22]). Moreover, the cell count in experiment [11] (setting [23]) was 7700 and 7960 and 7720; in experiment [11] (setting [24]), 7910 and 8360 and 9070. The z-score was 2.05 (active) in experiment [14] (setting [20]); -0.0374 in experiment [14] (setting [21]); -1.38 (inactive) and -0.86 (inactive) in [15].
Take `COc1cc2nccc(Oc3ccc(NC(=O)Nc4ccc(F)cc4F)c(F)c3)c2cc1OC`: the remaining activity in [4] is 115% (inactive). In addition, the outcome in experiment [6] and in experiment [18] was inactive. The AC50 in experiment [9] was 4.17 µM (active). For the same compound, the fold change in experiment [11] (setting [19]) is 0.97 (inactive) and 0.906 (inactive); in experiment [11] (setting [22]), 1.3 and 1.55. The cell count in [11] (setting [23]) was 1960 and 2970; in experiment [11] (setting [24]) it was 2020 and 3280. Further, the z-score in [14] (setting [20]) was -0.553 (inactive); in [14] (setting [21]) it was 0.363; in experiment [15], -0.37 (inactive).
Take `Cc1cc(NC(=O)Nc2ccc(N(C)C)cc2)c2cc(F)cc(F)c2n1`: the remaining activity in [4] is 98.2% (inactive). Besides, the outcome in experiment [5], in experiment [6], in [8], in experiment [18], in experiment [9] and in experiment [10] was inactive. For the same compound, the fold change in experiment [11] (setting [19]) was 0.902 (inactive) and 0.887 (inactive); in [11] (setting [22]) it was 0.91 and 0.717. Moreover, the cell count in [11] (setting [23]) was 6380 and 7970; in experiment [11] (setting [24]), 7070 and 8990. Also, the figures for the z-score in [14] (setting [20]), in experiment [14] (setting [21]) and in [15] were 1.11 (inactive), -0.687 and -0.32 (inactive), respectively.
